In assay [1] the test system is Aerobactin synthetase IucA (Klebsiella pneumoniae). In words: inhibition of K. pneumoniae IucA enzyme – biochemical, Tocris library, absorbance (AID 1345561).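 Further: 100% = enzyme without compound and 0% = no enzyme.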 The following applies: purified IucA enzyme assay, absorbance (OD) read-out; stronger effect = lower value;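 tested at 8 µM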.
Assay [2] can be described thus: viability loss in pontine glioma line – cell-based, SU-DIPG-XIII, MIPE5.0, CellTiter-Glo, qHTS, dose response (AID 1347064; cut-off not given, nearly all actives have AC50 up to about 23 µM). The following applies: CellTiter-Glo ATP luminescence.
Assay [3] can be described thus: viability loss in pontine glioma line – cell-based, SU-DIPG-IV, MIPE4.0, CellTiter-Glo, qHTS, dose response (AID 1347063; cut-off not given, nearly all actives have AC50 up to about 30 µM;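 further: compound exposure lasted 48 hours before the viability readout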). The following applies: CellTiter-Glo ATP luminescence.
A short description of assay [4]: growth inhibition, single agents and combos, CRL2098, cell-based, BGB or cisplatin IC20 combos, synergistic combos for chromothripsis tumors (AID 1671454; in the data active means inhibition above about 80%;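 further: cells exposed for 96 h before readout; 0% = vehicle DMSO and 100% = killing by high DMSO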). The following applies: CRL2098 osteosarcoma cells, drug combinations, stronger effect = higher value.
Assay [5] can be described thus: growth inhibition, single agents and combos, HD-MB03, cell-based, BGB or cisplatin IC20 combos, synergistic combos for chromothripsis tumors (AID 1671455; in the data active means inhibition above about 83%;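 further: 0% = vehicle DMSO and 100% = high DMSO as cytotoxic control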). The following applies: HD-MB03 medulloblastoma cells, stronger effect = higher value.
A short description of assay [6]: growth inhibition, single agents and combos, UWB1.289, cell-based, BGB or cisplatin combos, synergistic combos for chromothripsis tumors (AID 1671456; in the data active means inhibition above about 80%;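 further: cells exposed to compound for four days; 0% = vehicle DMSO and 100% = killing by high DMSO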). The following applies: UWB1.289 ovarian carcinoma cells, stronger effect = higher value.
Assay [7] can be described thus: growth inhibition, single agents and combos, LFS_MB_2R, cell-based, cisplatin combos, synergistic combos for chromothripsis tumors (AID 1671457; in the data active means inhibition above about 80%;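 further: cells exposed to compound for four days before readout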). The following applies: LFS_MB_2R medulloblastoma cells, stronger effect = higher value.
Assay [8] can be described thus: UWB1.289_BRCA1 ovarian cancer growth, cell-based, BGB or cisplatin combinations (AID 1671459; in the data active means inhibition above about 80%). The following applies: UWB1.289 BRCA1 ovarian carcinoma, drug combinations, stronger effect = higher value.
The nature of assay [9]: drug combination toxicity in non-malignant astrocytes – cell-based, BGB or cisplatin IC20 combos, cytotoxicity control for chromothriptic childhood tumor combination screen (AID 1671460; in the data active means inhibition above about 80%;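 further: cells exposed to compounds for 96 hours before viability readout; 0% = vehicle and 100% = killing control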). The following applies: Human astrocytes, viability inhibition, drug combinations, at 0.5 µM, stronger effect = higher value.
Assay [10] deals with ATP-dependent translocase ABCB1 (Homo sapiens) (UniProt P08183). In words: P-glycoprotein substrate transport blockade – cell-based (AID 377; in the data active means fluorescence slope change above about 50%). The following applies: MDR1-expressing cells, fluorescent substrate accumulation slope; stronger effect = higher value; concentration not given here.
ATP-dependent translocase ABCB1 (Homo sapiens), sequence (P08183 whole entry, looked up): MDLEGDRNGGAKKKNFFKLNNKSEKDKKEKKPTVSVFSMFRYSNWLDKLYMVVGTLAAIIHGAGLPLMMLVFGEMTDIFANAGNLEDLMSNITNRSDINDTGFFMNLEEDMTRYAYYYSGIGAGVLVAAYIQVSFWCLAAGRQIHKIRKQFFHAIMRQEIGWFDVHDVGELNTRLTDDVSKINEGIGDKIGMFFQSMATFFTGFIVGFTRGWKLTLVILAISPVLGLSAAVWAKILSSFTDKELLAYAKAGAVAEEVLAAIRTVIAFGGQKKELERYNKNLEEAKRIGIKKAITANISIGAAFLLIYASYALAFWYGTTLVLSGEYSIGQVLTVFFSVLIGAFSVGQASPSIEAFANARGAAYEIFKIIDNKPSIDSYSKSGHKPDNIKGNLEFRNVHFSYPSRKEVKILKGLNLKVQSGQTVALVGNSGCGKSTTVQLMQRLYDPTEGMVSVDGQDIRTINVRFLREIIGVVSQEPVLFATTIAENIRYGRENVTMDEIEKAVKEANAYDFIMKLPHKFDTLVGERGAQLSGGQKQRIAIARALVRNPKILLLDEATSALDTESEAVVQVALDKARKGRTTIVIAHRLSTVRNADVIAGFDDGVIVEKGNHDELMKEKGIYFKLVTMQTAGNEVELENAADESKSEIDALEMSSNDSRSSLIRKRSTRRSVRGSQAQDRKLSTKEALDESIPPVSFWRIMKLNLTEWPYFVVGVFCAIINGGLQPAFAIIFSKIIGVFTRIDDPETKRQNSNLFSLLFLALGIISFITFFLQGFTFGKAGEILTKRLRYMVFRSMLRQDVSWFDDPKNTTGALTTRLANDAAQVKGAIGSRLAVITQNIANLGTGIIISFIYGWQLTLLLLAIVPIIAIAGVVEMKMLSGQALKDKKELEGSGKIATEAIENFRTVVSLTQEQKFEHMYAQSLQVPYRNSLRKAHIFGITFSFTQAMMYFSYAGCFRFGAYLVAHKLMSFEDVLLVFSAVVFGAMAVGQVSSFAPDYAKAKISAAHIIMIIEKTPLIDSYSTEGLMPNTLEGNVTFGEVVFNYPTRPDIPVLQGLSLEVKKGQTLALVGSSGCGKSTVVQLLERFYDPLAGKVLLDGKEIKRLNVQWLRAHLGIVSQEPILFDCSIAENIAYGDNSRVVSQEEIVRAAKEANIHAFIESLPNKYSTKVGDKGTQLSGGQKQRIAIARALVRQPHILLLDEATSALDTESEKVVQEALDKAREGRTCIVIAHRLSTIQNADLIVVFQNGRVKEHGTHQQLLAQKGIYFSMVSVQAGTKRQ
Assay [11] in a line: antimalarial activity against Dd2 strain (AID 2302;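 active means growth inhibition above 50% at the single 2 µM test dose, taken to imply half-maximal potency below 2 µM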;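 further: 0% = DMSO untreated growth and 100% = chloroquine plus artemisinin killed control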). The following applies: P. falciparum Dd2 in RBCs, LDH growth readout, 72 h; at 2 µM; stronger effect = higher value.
Assay [12] concerns the target L-lactate dehydrogenase (Plasmodium falciparum (isolate CDC / Honduras)) (UniProt Q27743). In words: PfLDH activity inhibition – cell lysate, 3D7 strain, counter-screen for P. falciparum growth inhibition project (AID 2304).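 Further: 0% = vehicle and 100% = reference inhibitor.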 The following applies: P. falciparum 3D7 crude extract, LDH APAD/NBT absorbance; at 2 µM; stronger effect = higher value.
The nature of assay [13]: inhibition of 3D7 malaria parasite growth – strain 3D7 (AID 2306).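 Further: 0% = DMSO wells and 100% = chloroquine plus artemisinin control wells.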 The following applies: P. falciparum 3D7 erythrocytic growth, LDH absorbance, 72 h; at 2 µM; stronger effect = higher value.
Assay [14] concerns the target Calcium-dependent protein kinase 1 (Plasmodium falciparum (isolate 3D7)) (UniProt P62344). In words: PfCDPK1 kinase inhibitors, biochemical, TCAMS library (AID 1159585; cut-off not given, nearly all actives have IC50 up to about 0.98 µM;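 further: inhibitors leave more ATP so luminescence rises with inhibition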). The following applies: recombinant PfCDPK1, Kinase-Glo ATP depletion luminescence.
In assay [15] the target is Plasmodium falciparum protein kinase 6 (PK6, PF3D7_1337100) (UniProt Q8IDW1). In words: PfPK6 kinase inhibitors, biochemical, TCAMS library (AID 1159586). The following applies: recombinant PfPK6, Kinase-Glo ATP depletion luminescence.
Plasmodium falciparum protein kinase 6 (PK6, PF3D7_1337100), sequence (Q8IDW1 1-305): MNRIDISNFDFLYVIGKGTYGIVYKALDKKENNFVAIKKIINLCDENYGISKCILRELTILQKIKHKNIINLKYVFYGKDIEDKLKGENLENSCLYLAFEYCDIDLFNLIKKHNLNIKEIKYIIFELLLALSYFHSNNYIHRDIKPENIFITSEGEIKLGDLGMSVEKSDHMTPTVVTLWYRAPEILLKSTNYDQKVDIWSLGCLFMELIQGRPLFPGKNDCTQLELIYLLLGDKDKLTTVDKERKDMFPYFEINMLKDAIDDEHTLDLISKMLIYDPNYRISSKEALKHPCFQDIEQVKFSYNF
The target in assay [16] is Protein kinase 7 (PK7), Plasmodium falciparum 3D7 (PF3D7_0213400) (UniProt Q7YTF7). In words: inhibition of Plasmodium PK7 catalytic activity – biochemical, TCAMS antimalarial set, Kinase-Glo luminescence (AID 1159587). The following applies: recombinant PfPK7, Kinase-Glo ATP depletion luminescence.
Protein kinase 7 (PK7), Plasmodium falciparum 3D7 (PF3D7_0213400), sequence (Q7YTF7 1-343): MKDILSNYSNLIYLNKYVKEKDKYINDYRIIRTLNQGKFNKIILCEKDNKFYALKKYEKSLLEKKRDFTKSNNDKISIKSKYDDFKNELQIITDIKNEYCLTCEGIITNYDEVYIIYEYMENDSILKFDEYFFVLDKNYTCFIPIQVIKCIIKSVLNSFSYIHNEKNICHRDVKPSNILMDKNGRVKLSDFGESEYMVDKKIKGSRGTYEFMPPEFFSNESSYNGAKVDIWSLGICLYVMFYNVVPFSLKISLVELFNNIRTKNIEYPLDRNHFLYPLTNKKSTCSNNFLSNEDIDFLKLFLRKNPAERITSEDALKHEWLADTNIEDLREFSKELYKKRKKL
A short description of assay [17]: compounds altering HSF1 focus formation in cells – imaging, Selleck Cancer Library (AID 1347162; in the data active means plate-normalised HSF1 focus index below about 0.46). The following applies: human cells, HSF1 nuclear foci imaging, at 10 µM; SSMD: measured here: HSF1 foci SSMD mean; cell count: measured here: cell number; plate-normalised HSF1 focus index: stronger effect = lower value.
Assay [18] relates to Neuropilin-2 / VEGF-C interaction (human). In words: small molecules blocking Neuropilin-2/VEGF-C interaction – biochemical, microplate binding format, z-score (AID 743281). The following applies: microplate NRP2/VEGF-C binding assay; stronger effect = lower value.
Assay [19] in a line: chitosan synthesis blockers in C. neoformans – flow cytometry, Cibacron Brilliant Red staining (AID 1347148).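 Further: compound exposure lasted three days at 37 degrees C.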 The following applies: Cryptococcus neoformans chitosan, stronger effect = lower value; at 99.1 µM unless noted.

Several values for one entry are separate records, joined by “and”; a condition that tells them apart may be missing. Equal entries are not always repeated. Records with an inconclusive call do not appear. For some of these results: Results with a measured potency or affinity are listed apart. Activity calls are given as the source filed them. Unless noted, how the calls were made is not given here.

L-lactate dehydrogenase (Plasmodium falciparum (isolate CDC / Honduras)), sequence (Q27743 whole entry, looked up): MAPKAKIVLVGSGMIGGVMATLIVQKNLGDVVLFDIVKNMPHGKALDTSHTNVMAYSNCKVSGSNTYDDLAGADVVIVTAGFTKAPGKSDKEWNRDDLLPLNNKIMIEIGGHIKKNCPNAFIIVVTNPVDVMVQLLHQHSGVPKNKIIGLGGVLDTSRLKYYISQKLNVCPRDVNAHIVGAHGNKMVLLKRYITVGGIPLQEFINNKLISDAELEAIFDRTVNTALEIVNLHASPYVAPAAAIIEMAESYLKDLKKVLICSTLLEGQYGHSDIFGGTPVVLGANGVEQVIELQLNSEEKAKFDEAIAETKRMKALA
Calcium-dependent protein kinase 1 (Plasmodium falciparum (isolate 3D7)), sequence (P62344 whole entry, looked up): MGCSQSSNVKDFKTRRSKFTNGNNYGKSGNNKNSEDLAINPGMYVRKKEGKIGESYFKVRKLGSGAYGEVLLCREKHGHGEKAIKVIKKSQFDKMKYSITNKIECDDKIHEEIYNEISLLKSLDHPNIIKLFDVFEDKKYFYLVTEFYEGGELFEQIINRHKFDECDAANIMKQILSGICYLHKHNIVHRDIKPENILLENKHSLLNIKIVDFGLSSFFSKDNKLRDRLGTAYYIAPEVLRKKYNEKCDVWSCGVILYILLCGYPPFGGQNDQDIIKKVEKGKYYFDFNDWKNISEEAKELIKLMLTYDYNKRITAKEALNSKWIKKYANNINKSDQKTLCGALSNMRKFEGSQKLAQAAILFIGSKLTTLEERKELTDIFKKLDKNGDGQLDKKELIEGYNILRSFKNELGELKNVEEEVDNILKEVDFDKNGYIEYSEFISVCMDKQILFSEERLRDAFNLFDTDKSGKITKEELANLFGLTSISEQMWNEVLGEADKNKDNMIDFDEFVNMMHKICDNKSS

`CC(C)NCC(O)c1ccc(O)c(O)c1` (configuration not stated): the remaining activity in assay [1] was 108% (inactive). In addition, the compound was called inactive in assay [2].

Take `Nc1nc2c(ncn2COCCO)c(=O)[nH]1`: the remaining activity in [1] is 117% (inactive). In assay [3], the compound was classed as inactive. Besides, the inhibition in assay [4] (at 0.5 µM) is -82.3% (inactive) and -42.2% (inactive); in [4] (measured here: combination with BGB at IC20, at 0.5 µM), -65.6% and -27.8%; in [4] (measured here: combination with cisplatin at IC20, at 0.5 µM) it was -92.2% and -76%; in [5] (at 0.5 µM), -9.51% (inactive) and -3.72% (inactive); in assay [5] (measured here: combo with BGB at IC20, at 0.5 µM), -2.11% and -3.06%; in assay [5] (measured here: combo with cisplatin at IC20, at 0.5 µM) it was -19.5% and -6.04%. The inhibition in assay [6] (at 0.5 µM) is -7.84% (inactive) and 5.52% (inactive); in [6] (measured here: inhibition with BGB combination, at 0.05 µM) it was -9.01% and -4.82%; in assay [6] (measured here: inhibition with cisplatin combination, at 0.05 µM), -11.4% and 12.5%; in [7] (at 0.5 µM), -16.1% (inactive) and -6.37% (inactive); in [7] (measured here: combination with cisplatin, at 0.5 µM), -14.9% and -19.4%; in assay [7] (measured here: combination with cisplatin, at 5 µM), -76% and -8.06%. For the same compound, the inhibition in assay [8] (BGB combination, concentration series, at 5 µM) was -23.1% and 1.37%; in assay [8] (at 0.5 µM), -9.4% (inactive) and 8.78% (inactive); in assay [8] (cisplatin combination, concentration series, at 5 µM), -14.8% and -13.6%; in assay [9] it was -9.43% (inactive) and 7.59% (inactive); in assay [9] (measured here: combo with BGB IC20), -2.39% and 2.09%; in assay [9] (measured here: combo with cisplatin IC20) it was -29.6% and 5.16%.

With `CCN(CC)CCCC(C)Nc1ccnc2cc(Cl)ccc12` (configuration not stated), in [10], the fluorescence slope change was -4.1% (inactive). For the same compound, the growth inhibition in [11] is 96% (active); in assay [13], 100% (active). Besides, the inhibition in assay [12] was -1% (inactive). In addition, the outcome in assay [14], in assay [15], in [16] and in assay [2] was inactive.

Turning to `CC1=C(CC(=O)O)c2cc(F)ccc2/C1=C\c1ccc(S(C)=O)cc1` (configuration not stated), the remaining activity in assay [1] is 115% (inactive).

Consider `CCC(C)(C)C(=O)O[C@H]1C[C@@H](C)C=C2C=C[C@H](C)[C@H](CC[C@@H]3C[C@@H](O)CC(=O)O3)[C@H]21`, for which, in [1], the remaining activity was 114% (inactive). For the same compound, the AC50 in assay [3] is 18.7 µM (active). In addition, in [17], the SSMD came to 1.41, the cell count was 7420 and the plate-normalised HSF1 focus index was 1.09 (inactive).

Consider `CN1C(C(=O)Nc2ccccn2)=C(O)c2ccccc2S1(=O)=O`, for which the z-score in assay [18] is -1.26 (inactive). For the same compound, in assay [1], the remaining activity was 127% (inactive). The call in assay [2] was inactive. For the same compound, in assay [19], the fold fluorescence is 4.04 [at 150.9 µM] (inactive).

In the case of `Cc1noc(NS(=O)(=O)c2ccc(N)cc2)c1C`, in [1], the remaining activity is 91.4% (inactive). Besides, in assay [3], the call was inactive.

On to `c1ccc(CC2=NCCN2)cc1`, for which the growth inhibition is 0% (inactive) in [11] and 94% (active) in assay [13]. The inhibition in [12] is -3% (inactive). For the same compound, the result in assay [14], in assay [15] and in assay [16] was inactive.

For `CN(C)CCCN1c2ccccc2CCc2ccc(Cl)cc21`, in assay [10], the fluorescence slope change is 179% (active). Further, in assay [1], the remaining activity was 96.8% (inactive). The AC50 in assay [3] was 18.7 µM (active). Besides, the call in [2] was inactive.

On to `N=C(N)c1ccc(OCCCCCOc2ccc(C(=N)N)cc2)cc1`, for which the fluorescence slope change in [10] is 28.9% (inactive). Moreover, the results for the growth inhibition in [11] and in assay [13] were 98% (active) and 99% (active), respectively. Also, the inhibition in [12] was -2% (inactive). Besides, the result in assay [14], in assay [15] and in assay [16] was inactive.

`c1ccc([C@H]2CN3CCSC3=N2)cc1`: the fluorescence slope change in assay [10] was 63.5% (active). Moreover, the values for the growth inhibition in assay [11] and in assay [13] were 1% (inactive) and 93% (active), respectively. The inhibition in assay [12] was 5% (inactive). Moreover, the outcome in assay [14], in assay [15], in [16] and in assay [2] was inactive.

The values are drawn from PubChem BioAssay.
